Records with an inconclusive call do not appear. Unmarked numbers belong to inactive results. Calls of active or inactive are those of the source. Calls come from the whole dose curve; as a rule, active = well fitted cell-killing curve with a large enough effect; inconclusive = small, poorly fitted or top-dose-only effect, or effect the other way; inactive = no such curve, though single readings can be large or run the other way.
How the values were obtained:
[1] = Quantitative High-Throughput drug screen in 47 multiple myeloma cell lines against the NCATS MIPE library collection: KMS34_JCRB cell viability assay (AID 1918985); details: KMS34 myeloma viability, CellTiter-Glo ATP luminescence, 48 h; series mostly up to 45.8 µM; note: nearly all actives have a fitted effect of over 40% in size
Procedure, shortened: (§1)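 qHTS format: cells plated (500/well), pin-dosed with MIPE 4.0 compounds, kept 48 h at 37 °C. Readout was CellTiter-Glo luminescence, median RLU.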

[2] = Quantitative High-Throughput drug screen in 47 multiple myeloma cell lines against the NCATS MIPE library collection: SKMM1_PLB cell viability assay (AID 1919863); details: SKMM1 myeloma viability, CellTiter-Glo ATP, 48 h; viability: stronger effect = lower value; note: nearly all actives have a fitted effect of over 35% in size
Procedure, shortened: as §1

[3] = Quantitative High-Throughput drug screen in 47 multiple myeloma cell lines against the NCATS MIPE library collection: U266_ATCC cell viability assay (AID 1919864); details: U266 myeloma viability, CellTiter-Glo ATP luminescence, 48 h; series mostly up to 45.8 µM; note: nearly all actives have a fitted effect of over 35% in size;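 for viability (% of DMSO control): 0% = media-only wells without cells and 100% = DMSO-only wells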
Procedure, shortened: as §1

[4] = Quantitative High-Throughput drug screen in 47 multiple myeloma cell lines against the NCATS MIPE library collection: XG6_PLB cell viability assay (AID 1919865); details: XG6 myeloma viability, CellTiter-Glo ATP luminescence, 48 h; series mostly up to 45.8 µM; note: nearly all actives have a fitted effect of over 40% in size
Procedure, shortened: as §1

[5] = Quantitative High-Throughput drug screen in 47 multiple myeloma cell lines against the NCATS MIPE library collection: XG1_PLB cell viability assay (AID 1919866); details: CellTiter-Glo ATP, 48 h; series mostly up to 45.8 µM; note: nearly all actives have a fitted effect of over 35% in size
Procedure, shortened: as §1

[6] = Quantitative High-Throughput drug screen in 47 multiple myeloma cell lines against the NCATS MIPE library collection: PE2_PLB cell viability assay (AID 1919869); details: PE2_PLB myeloma cells viability, ATP luminescence, 48 h; series mostly up to 45.8 µM; note: nearly all actives have a fitted effect of over 35% in size
Procedure, shortened: as §1

[7] = Quantitative High-Throughput drug screen in 47 multiple myeloma cell lines against the NCATS MIPE library collection: PCM6_Riken cell viability assay (AID 1919870); details: CellTiter-Glo ATP, 48 h; series mostly up to 45.8 µM; note: nearly all actives have a fitted effect of over 30% in size
Procedure, shortened: as §1

[8] = Quantitative High-Throughput drug screen in 47 multiple myeloma cell lines against the NCATS MIPE library collection: RPMI8226_ATCC cell viability assay (AID 1919871); details: RPMI8226 myeloma viability, CellTiter-Glo ATP luminescence, 48 h; series mostly up to 45.8 µM; note: nearly all actives have a fitted effect of over 30% in size
Procedure, shortened: as §1

[9] = Quantitative High-Throughput drug screen in 47 multiple myeloma cell lines against the NCATS MIPE library collection: KMS11_JCRBsus cell viability assay (AID 1919873); details: KMS11 myeloma viability, CellTiter-Glo ATP luminescence, 48 h; series mostly up to 45.8 µM; note: nearly all actives have a fitted effect of over 50% in size
Procedure, shortened: as §1

[10] = Quantitative High-Throughput drug screen in 47 multiple myeloma cell lines against the NCATS MIPE library collection: KMS28BM_JCRB cell viability assay (AID 1919874); details: CellTiter-Glo ATP, 48 h; series mostly up to 45.8 µM; note: nearly all actives have a fitted effect of over 35% in size
Procedure, shortened: as §1

[11] = Quantitative High-Throughput drug screen in 47 multiple myeloma cell lines against the NCATS MIPE library collection: OCIMY7_PLB cell viability assay (AID 1918987); details: OCI-MY7 myeloma viability, CellTiter-Glo ATP, 48 h; viability (% of DMSO): at 45.8 µM (top of the series); note: nearly all actives have a fitted effect of over 65% in size
Procedure, shortened: as §1

[12] = Quantitative High-Throughput drug screen in 47 multiple myeloma cell lines against the NCATS MIPE library collection: OCIMY5_PLB cell viability assay (AID 1918988); details: OCI-MY5 myeloma viability, ATP luminescence, 48 h; series mostly up to 45.8 µM; note: nearly all actives have a fitted effect of over 65% in size
Procedure, shortened: as §1

[13] = Quantitative High-Throughput drug screen in 47 multiple myeloma cell lines against the NCATS MIPE library collection: OPM1_PLB cell viability assay (AID 1918989); details: CellTiter-Glo, 48 h; series mostly up to 45.8 µM; note: nearly all actives have a fitted effect of over 40% in size
Procedure, shortened: as §1

[14] = Quantitative High-Throughput drug screen in 47 multiple myeloma cell lines against the NCATS MIPE library collection: VP6_DJ cell viability assay (AID 1919867); details: ATP luminescence, 48 h; series mostly up to 45.8 µM; note: nearly all actives have a fitted effect of over 40% in size;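 for viability (% of DMSO): 100% = DMSO-only wells and 0% = wells with media alone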
Procedure, shortened: as §1

[15] = Quantitative High-Throughput drug screen in 47 multiple myeloma cell lines against the NCATS MIPE library collection: UTMC2_PLB cell viability assay (AID 1919868); details: CellTiter-Glo ATP luminescence, 48 h; viability (% of DMSO control): at 45.8 µM (top of the series); note: nearly all actives have a fitted effect of over 55% in size
Procedure, shortened: as §1

[16] = Quantitative High-Throughput drug screen in 47 multiple myeloma cell lines against the NCATS MIPE library collection: OPM2_DSMZ cell viability assay (AID 1919872); details: OPM2 myeloma viability, CellTiter-Glo ATP luminescence, 48 h; series mostly up to 45.8 µM; note: nearly all actives have a fitted effect of over 30% in size
Procedure, shortened: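 Inhibition of cell viability is measured here. Each line was plated at 500 cells per well, treated with MIPE 4.0 drugs, kept 48 hours at 37C, then assayed for ATP content by CellTiter-Glo luminescence.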
Potency is the fitted concentration of half-maximal effect.

## C[C@]12C=CC(=O)C=C1CC[C@@H]1[C@@H]2[C@@H](O)C[C@@]2(C)[C@@H]1CC[C@]2(O)C(=O)CO
[1]
  Potency: 0.187 µM (active)
[2]
  Potency: 1.48 µM (active)
[3]
  Potency: inactive
[4]
  Potency: inactive
[5]
  Potency: inactive
[6]
  Potency: inactive
[7]
  Potency: inactive
[8]
  Potency: 0.187 µM (active)
[9]
  Potency: 0.0935 µM (active)
[10]
  Potency: inactive

## COc1ccc(-c2cc3nccn3c(Nc3ncccc3C(N)=O)n2)cc1OC
[11]
  Potency: 0.148 µM (active)
[12]
  Potency: 3.32 µM (active)
[13]
  Potency: 2.09 µM (active)
[2]
  viability: 103%
[3]
  Potency: 16.6 µM (active)
[4]
  Potency: 1.18 µM (active)
[5]
  Potency: 1.05 µM (active)
[14]
  Potency: 0.935 µM (active)
[15]
  Potency: 1.18 µM (active)
[6]
  Potency: 0.59 µM (active)
[7]
  Potency: 0.264 µM (active)
[8]
  Potency: inactive
[16]
  Potency: 8.33 µM (active)
[9]
  Potency: 4.69 µM (active)
[10]
  Potency: 6.62 µM (active)

## CC(C)(F)C[C@H](N[C@@H](c1ccc(-c2ccc(S(C)(=O)=O)cc2)cc1)C(F)(F)F)C(=O)NC1(C#N)CC1
[1]
  Potency: inactive
[13]
  Potency: 5.9 µM (active)
[3]
  Potency: inactive
[4]
  Potency: inactive
[5]
  Potency: inactive
[14]
  Potency: inactive
[6]
  Potency: 6.62 µM (active)
[7]
  Potency: inactive
[16]
  Potency: inactive
[9]
  Potency: inactive
[10]
  Potency: inactive

## CN(C)N=Nc1nc[nH]c1C(N)=O
[1]
  Potency: inactive
[12]
  Potency: 20.9 µM (active)
[2]
  viability: 140%
[3]
  Potency: inactive
[4]
  Potency: 5.26 µM (active)
[5]
  Potency: 2.64 µM (active)
[7]
  Potency: inactive
[8]
  Potency: inactive
[16]
  Potency: inactive
[9]
  Potency: inactive

## CN1CCC[C@H]1CCO[C@](C)(c1ccccc1)c1ccc(Cl)cc1
[1]
  Potency: inactive
[12]
  Potency: 26.4 µM (active)
[13]
  Potency: 26.4 µM (active)
[2]
  viability: 84.5%
[4]
  Potency: 18.7 µM (active)
[5]
  Potency: 18.7 µM (active)
[14]
  Potency: 18.7 µM (active)
[15]
  Potency: 14.8 µM (active)
[8]
  Potency: inactive
[16]
  Potency: inactive

## COc1cc(C=CC(=O)O)ccc1O
[1]
  Potency: inactive
[12]
  Potency: inactive
[2]
  viability: 124%
[4]
  Potency: inactive
[14]
  Potency: inactive
[7]
  Potency: inactive
[8]
  Potency: inactive
[16]
  Potency: inactive
[9]
  Potency: inactive
[10]
  Potency: inactive

## N#CC1(c2cccc(C(=O)Nc3cc(Oc4ccc5nc(NC(=O)C6CC6)sc5n4)ccc3F)c2Cl)CC1
[1]
  Potency: inactive
[2]
  Potency: 2.96 µM (active)
[3]
  Potency: 5.26 µM (active)
[4]
  Potency: 1.48 µM (active)
[5]
  Potency: 2.35 µM (active)
[14]
  Potency: 5.9 µM (active)
[8]
  Potency: 1.05 µM (active)

## CN1c2ccccc2C(=O)N2CCc3c([nH]c4ccccc34)C21 (configuration not stated)
[11]
  Potency: 20.9 µM (active)
[12]
  Potency: inactive
[2]
  viability: 100%
[3]
  Potency: 16.6 µM (active)
[4]
  Potency: 14.8 µM (active)
[8]
  Potency: inactive
[16]
  Potency: inactive
[9]
  Potency: 2.96 µM (active)
[10]
  Potency: 3.32 µM (active)

## CN1CCc2c(n(Cc3ccc(C(=O)NO)cc3)c3ccccc23)C1
[11]
  Potency: 4.18 µM (active)
[12]
  Potency: 16.6 µM (active)
[2]
  Potency: 5.9 µM (active)
[3]
  Potency: 26.4 µM (active)
[4]
  Potency: 14.8 µM (active)
[14]
  Potency: 13.2 µM (active)
[6]
  Potency: 20.9 µM (active)
[7]
  Potency: 20.9 µM (active)
[9]
  Potency: 18.7 µM (active)

## COc1ccc(-c2oc3c(CC=C(C)C)c(O)cc(O)c3c(=O)c2O)cc1
[11]
  Potency: 5.9 µM (active)
[12]
  Potency: 14.8 µM (active)
[13]
  Potency: inactive
[2]
  Potency: 20.9 µM (active)
[3]
  Potency: 16.6 µM (active)
[4]
  Potency: 6.62 µM (active)
[14]
  Potency: 5.26 µM (active)
[6]
  Potency: inactive
[7]
  Potency: 7.43 µM (active)
[8]
  Potency: 20.9 µM (active)
[16]
  Potency: inactive
[10]
  Potency: 3.72 µM (active)

## CC(C)C[C@@H](C(=O)N[C@H](C(=O)OC1CCCC1)c1ccccc1)[C@H](O)C(=O)NO
[11]
  Potency: 14.8 µM (active)
[12]
  Potency: 20.9 µM (active)
[2]
  Potency: 20.9 µM (active)
[4]
  Potency: 14.8 µM (active)
[14]
  Potency: 16.6 µM (active)
[15]
  Potency: 16.6 µM (active)
[6]
  Potency: 29.6 µM (active)
[7]
  Potency: 18.7 µM (active)
[9]
  Potency: 18.7 µM (active)

## COc1cc2c(cc1Cc1cccc(Cl)c1F)c(=O)c(C(=O)O)cn2[C@H](CO)C(C)C
[11]
  Potency: 18.7 µM (active)
[12]
  Potency: 7.43 µM (active)
[4]
  Potency: 18.7 µM (active)
[5]
  Potency: 18.7 µM (active)
[14]
  Potency: 10.5 µM (active)
[6]
  Potency: 23.5 µM (active)
[7]
  Potency: 16.6 µM (active)
[8]
  Potency: 14.8 µM (active)
[9]
  Potency: 2.96 µM (active)
[10]
  Potency: 23.5 µM (active)

## COc1ccc(-c2ccc3ncc4c(c3c2)n(-c2ccc(N3CCNCC3)c(C(F)(F)F)c2)c(=O)n4C)cn1
[11]
  Potency: 0.0059 µM (active)
[12]
  Potency: 0.0469 µM (active)
[2]
  Potency: 0.526 µM (active)
[3]
  Potency: 0.118 µM (active)
[8]
  Potency: 0.332 µM (active)

— PubChem BioAssay (NCATS)
